Bioassay records from PubChem.
An excerpt weighted towards active compounds, which were near 1.2% of everything screened.
RGS16-Gao: RGS16-Galphao interaction regulator (human) | bead-based flow cytometry RGS16-Galphao binding, fluorescence; actives lie on both sides | binding response (% of control), % at 10 µM | hit rate 0.38% among 220,000; call rule not given here;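 note: Galphao activated by GDP with aluminum fluoride before binding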
Target sequence (O15492 whole entry, looked up): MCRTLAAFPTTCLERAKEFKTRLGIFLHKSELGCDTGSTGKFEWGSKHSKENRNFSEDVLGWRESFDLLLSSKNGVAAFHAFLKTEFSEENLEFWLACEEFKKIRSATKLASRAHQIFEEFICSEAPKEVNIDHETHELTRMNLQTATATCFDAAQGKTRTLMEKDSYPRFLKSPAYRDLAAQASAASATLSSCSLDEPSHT
Target sequence (P09471 whole entry, looked up): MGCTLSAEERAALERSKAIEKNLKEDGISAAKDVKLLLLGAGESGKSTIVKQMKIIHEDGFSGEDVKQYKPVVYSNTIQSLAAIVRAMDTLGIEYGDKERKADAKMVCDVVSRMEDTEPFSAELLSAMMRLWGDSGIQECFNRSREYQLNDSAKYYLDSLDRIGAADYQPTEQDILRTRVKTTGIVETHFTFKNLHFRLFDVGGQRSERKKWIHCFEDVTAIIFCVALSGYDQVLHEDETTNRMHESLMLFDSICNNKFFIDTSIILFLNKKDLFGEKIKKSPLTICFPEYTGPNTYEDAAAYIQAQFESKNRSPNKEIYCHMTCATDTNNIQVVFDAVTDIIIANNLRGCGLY
GSH fluor: compound fluoresces at 488/530 nm on GSH beads. hit rate 0.25% among 190,000. fluorescence (KMESF) at 10 µM. GSH beads flow cytometry, compound fluorescence 488/530 nm; stronger effect = higher value; in the data active = fluorescence above about 89;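 note: glutathione beads carrying GST-tagged Bcl family fusion proteins plus one bare bead set; values are compound well signal with DMSO vehicle wells as background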
RGS8-Gao: regulators of human RGS8-Galphao interaction; multiplexed bead flow cytometry, RGS8-Galphao binding; actives lie on both sides; hit rate 0.34% among 220,000; response (percent of control binding), % at 10 µM; AID 1423; in the data active = response below about 60% or above about 140%; inactive = in between;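 note: Galphao activated as the GDP aluminium fluoride complex binding bead-coupled RGS8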
Avidin bead fluor: compound fluoresces at 488/530 nm on avidin beads | compound fluorescence 488/530 nm, flow cytometry; stronger effect = higher value | fluorescence (KMESF) at 10 µM | hit rate 0.38% among 220,000; in the data active = fluorescence above about 47
RGS4-Gao reg: modulates binding of RGS4 to human Galphao | P09471 | Multiplexed bead flow cytometry; actives lie on both sides | binding response (% of control), % at 10 µM | hit rate 0.33% among 220,000 | AID 1415; in the data active = binding response below about 49% or above about 150%; inactive = in between;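 note: fluorescent Galphao activated with aluminum fluoride binding bead-coupled RGS4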
RGS7-Gao: modulates binding of RGS7 to human Galphao; P09471; Multiplexed bead flow cytometry; actives lie on both sides; binding response (% of control), % at 10 µM; hit rate 0.35% among 220,000; AID 1439; in the data active = binding response below about 49% or above about 150%; inconclusive = no clear call, values can overlap the other calls; inactive = in between;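 note: fluorescent Galphao held in activated GDP-AlF4 state binding bead-coupled RGS7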
An asterisk follows results filed as active; ? = inconclusive; . = no result shown; ! = repeats disagree; [ ] = remark or other dose.

SMILES	RGS16-Gao	GSH fluor	RGS8-Gao	Avidin bead fluor	RGS4-Gao reg	RGS7-Gao
CNC(=S)NNC(=O)c1ccccc1F	110	11	101	25	101	106
O=C(CSc1ncn[nH]1)Nc1cc(S(=O)(=O)N2CCCC2)ccc1Cl	93	11	98	10	97	?
CCOC(=O)c1cn(CC2CC2)c2cc(F)c(F)cc2c1=O	112	26	102	54*	109	148
O=S(=O)(Nc1ccc(Cl)cc1)c1ccc2c(c1)CCO2	97	.	103	62*	109	?
Cc1ccc(NC2=C(NCCO)C(=O)c3ccccc3C2=O)cc1	102	11	100	49*	118	116
COc1cc2[nH]c(=O)n(Cc3ccc(C(=O)NC4CCCC4)cc3)c(=O)c2cc1OC	106	10	107	24	111	104
CCN1/C(=C/c2ccc3cc(C)ccc3[n+]2CC)Sc2ccccc21	110	7	110	11	169*[activator]	225*[activator]
COc1ccc(NC(=S)Nc2cccc(C(F)(F)F)c2)c(C)c1	87	12	92	5	90	86
CCOCCCNC(=O)/C(C#N)=C/c1ccc(-c2ccc(S(=O)(=O)N3CCOCC3)cc2)o1	19	22	75	11	93	93
Cc1nn(Cc2cccc(C(=O)NCC(C)C)c2)c(C)c1Br	96	148*	102	6	116	112
COc1ccc(NC(=O)CCN2CCN(S(=O)(=O)c3cc(Cl)ccc3Cl)CC2)cc1	156	29	106	60*	136	114
COc1ccc(C(=O)Nc2ccc(S(=O)(=O)N3CCOCC3)cc2)cc1OC	102	35	101	12	102	100
CS(=O)(=O)N1CCC(Oc2ccccc2C(=O)N2CCN(CC3CC3)CC2)CC1	72	13	93	6	96	100
COc1cc(NC(=S)NC(=O)c2cc(C)cc(C)c2)ccc1NC(=O)c1cccs1	109	104*	105	7	102	102
CCN1C(=O)S/C(=C/c2cn(C)c3ccccc23)C1=O	100	4	98	12	101	98
COc1ccccc1NC(=O)CCN1CCCCCC1	-2.5*	32	4.6*	-2	3.0*	0.6*
COCCNC(=O)C1(C)Oc2ccccc2NC1=O (stereo not drawn)	101	260*	104	7	102	98
CC(C)(CNS(=O)(=O)c1ccc(F)cc1)CNS(=O)(=O)c1ccc(F)cc1	104	38	101	51*	107	114
CCOC(=O)/C(=N/Nc1ccc(C)cc1)S(=O)(=O)c1ccc(Cl)cc1	109	13	101	15	105	102
Cc1cc(C)c2c(N)c(C(=O)NCC3CCCCC3)sc2n1	104	9	100	10	98	103
CSc1ccc(Cl)c(C(=O)NCc2ccco2)c1	60	250*	98	3	95	103
O=C1CSc2ccc(C(=O)NCC(c3ccco3)N3CCCCC3)cc2N1 (stereo not drawn)	77	71	84	50*	94	113
O=S(=O)(Cc1ccc(Cl)cc1)Nc1ccc2c(c1)OCO2	101	15	99	48*	103	104
CCc1c(C)sc(NC(=O)C2CCCO2)c1C#N (stereo not drawn)	32	139*	69	3	66	76
Cc1noc(C)c1COc1cccc(C(=O)NC(C)(C)C)c1	97	13	101	12	97	?
SMILES	RGS16-Gao	GSH fluor	RGS8-Gao	Avidin bead fluor	RGS4-Gao reg	RGS7-Gao
S=C(NCCc1ccccc1)Nc1cccc2cnccc12	110	12	105	24	103	103
O=C(CSC1=NCCS1)N1CCN(c2ccccc2)CC1	78	25	90	4	90	94
C(=N\c1nc2ccccc2n1CCN1CCCCC1)/c1ccc2c(c1)OCO2	100	24	105	11	100	97
Cc1noc(C)c1CSc1nnc2sc3ccccc3n12	107	4	104	7	105	104
COC(=O)/C=c1\[nH]c2nnc(C)n2c1=O	100	.	100	6	98	?
CC(=O)c1ccc(NC(=S)NCCc2cccc(Cl)c2)cc1	100	16	97	9	99	?
N#C/C(C(=O)c1ccccc1)=C1/CCCN1	106	31	100	48*	104	110
CCN(CC)C(=O)C[n+]1cccc(/C=N/O)c1	112	8	103	4	101	97
CC1=C(C(=O)OCC(C)C)C(c2cccc(F)c2)N2C(=O)C(C)SC2=N1 (stereo not drawn)	105	12	105	10	102	101
COc1ccc(NC(=O)CSc2nc(C)cs2)c(OC)c1	101	19	102	10	102	98
CSC1=N/C(=C\c2ccccc2Cl)C(=O)N1N(C)C	107	.	103	6	103	?
CC(C)NC(=O)CSCc1c(F)cccc1Cl	96	121*	98	5	94	98
COCCNC(=O)C1c2ccccc2C(=O)N(CCOC)C1c1ccc(F)cc1 (stereo not drawn)	103	26	101	48*	100	104
COc1cc(N2CCCC2)c(OC)cc1/C=c1/sc2nc3ccccc3n2c1=O	165	61	105	63*	140	138
N#CC1=C(N)Oc2n[nH]c(-c3cccs3)c2C1c1ccccc1C(=O)O (stereo not drawn)	102	19	101	9	105	104
CC(C)CNc1cc(Cl)c(S(=O)(=O)NCC(C)C)cc1C(=O)O	106	30	100	85*	109	135
COc1cccc(OC)c1OCCCCN1CCCC1	95	15	100	56*	98	107
COc1ccc(OC)c(-c2c3cc(O)c(=O)cc-3oc3cc(O)c(O)cc23)c1	17*	274*	36*	-3	39*	4.7*
Cc1ccc(/C=[N+](\[O-])c2ccc(N(C)C)cc2)c2nsnc12	98	10	98	6	100	101
Cn1c(=O)[nH]c(=O)c2c1nc([N+](=O)[O-])n2Cc1ccccc1	95	.	96	7	96	?
COC(=O)CSc1cc(C(=O)c2nccn2C)c2ccccc2n1	108	271*	102	8	106	104
CCOC(=O)c1c(-c2cccc([N+](=O)[O-])c2)csc1NC(=O)C1CCCCC1	100	166*	99	4	96	97
Cn1c(=O)n(Cc2ccccc2)c(=O)c2c1nc1n2CCS1	102	266*	98	6	96	100
